Source: PubChem BioAssay (Tox21)
Results filed as inconclusive are left out. Entries that show only a call come without a potency. Active and inactive are the calls of the source. Calls follow the shape of the full dose curve.

Assay: cAMP Responsive Elements (CRE) small molecule agonists, cell-based qHTS assay (AID 1963590)
Details: CRE-bla HEK293T, beta-lactamase FRET ratio, 3 h; series mostly up to 92.4 µM
Excerpt: U.S. Tox21 Program National Center for Advancing Translational Sciences [NCATS] Division of Preclinical Innovation [DPI] U.S. Environmental Protection Agency [EPA] National Institutes of Environmental Health Sciences [NIEHS] National Toxicology Program [NTP] U.S. Food and Drug Administration [FDA] Tox21 Assay Overview: CREB (cyclic-AMP Responsive Element Binding Protein) is a cellular transcription factor. It binds to certain DNA sequences called cAMP Responsive Elements (CRE) and regulates the transcription of the genes. […] This cell line can be used to find agonists/antagonists of the cyclic AMP signaling pathway. The activation of the report gene under culture conditions can be detected by fluorescence intensity. This cell line has been used to screen the Tox21 10K compound library to identify agonists that induce oxidative stress.
Tox21 Assay Protocol Summary: CRE-bla Hek 293T cells were suspended in assay medium (DMEM containing 10% dialyzed FBS, 0.1 mM NEAA, 1 mM sodium pyruvate and 25 mM HEPES) and dispensed at 2,000 cells/5 uL /well into 1536-well black wall/clear bottom plates using a Multidrop Combi (ThermoFisher Scientific, Waltham, MA) dispenser. After the assay plates were incubated at 37 C/5% CO2 for 18 hrs, 23 nL of compounds dissolved in DMSO, positive controls or DMSO only was transferred to the assay plate by a pintool workstation (Kalypsys, San Diego, CA). After the plates were incubated at 37 C/5% CO2 for 3 hrs, 1 uL of LiveBLAzer B/G FRET substrate (Invitrogen, Carlsbad, CA) was added to each well using Bioraptr Flying Reagent Dispenser (FRD, Aurora Discovery, San Diego, CA). The plates were incubated at room temperature for 2 h.

Compound | Potency
Nc1cc2c3c(c1)C(c1ccccc1)=N[C@@H](NC(=O)c1cccnc1)C(=O)N3CC2 | inactive
NNC(=O)c1cccnc1 | inactive
CC(C)(OO)c1ccccc1 | inactive
CC(=O)OC(c1ccccc1)C(Cl)(Cl)Cl (stereo not given) | inactive
CC(Cc1ccc2c(c1)OCO2)NO (stereo not given) | inactive
CCCCCCC[CH2][Sn]([Cl])([Cl])[CH2]CCCCCCC | inactive
ClC(Cl)=C(Cl)Cl | inactive
CN1C(=O)[C@@H](NC(=O)c2cc3ccccc3[nH]2)N=C(c2ccccc2)c2ccccc21 | inactive
COC(=O)C1=CCCN(C)C1 | inactive
CC(=O)[O-].CC(=O)[O-].[Co+2] | inactive
Cc1cc(OC(=O)N(C)C)nn1C(=O)N(C)C | inactive
FC(F)OC(F)(F)C(F)Cl (stereo not given) | inactive
COc1ccc(OC)c(C=O)c1 | inactive
CCNS(=O)(=O)C(F)(F)C(F)(F)C(F)(F)C(F)(F)C(F)(F)C(F)(F)C(F)(F)C(F)(F)F | inactive
COc1cc(CC(C)N)c(OC)cc1Br (stereo not given) | inactive
C[N+]1(C)[C@@H]2CC[C@H]1CC(OC(=O)C(CO)c1ccccc1)C2 (stereo not given in full) | inactive
Nc1ccc(Sc2ccc(N)cc2)cc1 | inactive
COCCOCCO | inactive
O=C(N[C@H]1CN2CCC1CC2)c1ccc2c(c1)OCCO2 | inactive
O=C(NC(=O)c1c(F)cccc1F)Nc1ccc(OC(F)(F)C(F)OC(F)(F)F)c(Cl)c1 (stereo not given) | inactive

Compound | Potency
C1=CCC=C1 | inactive
O=c1[nH]c2ccccc2o1 | inactive
CN(CCCC(O)c1cccnc1)N=O (stereo not given) | inactive
CCOC1Oc2ccc(OS(C)(=O)=O)cc2C1(C)C (stereo not given) | inactive
O=S(=O)(O)F | inactive
COc1ccc(OC)c(CC(C)N)c1 (stereo not given) | inactive
Nc1ccc(Cc2ccc(N)c(Cl)c2)cc1Cl | inactive
C=C(C)C(=O)OCCCCOC(=O)C(=C)C | inactive
Cc1c([N+](=O)[O-])cc2c(c1[N+](=O)[O-])C(C)(C)CC2(C)C | inactive
Clc1ccccc1 | inactive
CCCCC(=O)Cl | inactive
Oc1ccccc1Br | inactive
CCOC(C(=O)OCCN(C)C)(c1ccccc1)c1ccccc1 | inactive
Fc1ccc(C2(Cn3cncn3)OC2c2ccccc2Cl)cc1 (stereo not given) | inactive
C[C@@H](N)[C@@H](O)c1ccccc1 | inactive
CC(=O)[O-].CC(=O)[O-].O.O.[Cd+2] | inactive
CC(Cc1ccccc1)NCCn1cnc2c1c(=O)n(C)c(=O)n2C (stereo not given) | inactive
CC(C)[C@]12CC(=O)[C@H](C)[C@H]1C2 | inactive
CCc1ccc(C2CCNCC2)cc1 | inactive
COC(=O)N(C(=O)N1COC2(C(=O)OC)Cc3cc(Cl)ccc3C2=N1)c1ccc(OC(F)(F)F)cc1 (stereo not given) | inactive
